Shiga toxin inh: blocks Shiga toxin action in Vero cells; Vero cells, Shiga toxin protein synthesis inhibition reporter; inhibition, % at 38.7 µM; 290,000 compounds, 9.2% hits; AID 2315; in the data active = inhibition mostly above about 28%, no sharp cut-off; inactive = mostly below about 43%; also: 0% is about no effect
Pf growth 48h: inhibits P. falciparum growth in the first generation, 48 h; P. falciparum luciferase growth in erythrocytes, 48 h; Potency, µM (titrated, usually from 28.7 µM), for the others: top-dose activity change, negative = inhibition, most hits filed as inhibitors; 310,000 compounds, 5.9% hits; also: potency is read from the fitted curve at half-maximal effect; % is scaled to controls: 0 for no effect and ±100 for the full control effect
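Compounds are pin-transferred into medium, infected erythrocytes (2% hematocrit, 0.1% parasitemia final) are added, and plates sit one parasite generation at 37 C in 5% CO2. Detection reagent is then added and luminescence measured.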
NS1 inh: blocks influenza NS1 protein function | AID 2326 | 270,000 compounds, 0.4% hits | Potency, µM (titrated, usually from 46.1 µM), for the others: at the highest dose activity, positive = more growth; calls by dose curve; also: potency is read from the fitted curve at half-maximal effect; actives are rising curves; nearly all actives have a fitted effect of over 50% in size
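OD600 was taken as the measure of yeast growth restored by compound in an NS1-expressing S. cerevisiae strain. Cells had been washed out of glucose medium and diluted 1:100 into galactose -URA medium, pH 6.0.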
Sm TGR block: inhibitors of Schistosoma mansoni thioredoxin glutathione reductase | AID 485364 | purified TGR, DTNB reduction, TNB absorbance 405 nm | Potency, µM (series often up to 114 µM), inactives show top-dose activity change, negative = inhibition, hits mostly inhibitors | 360,000 compounds, 3% hits | Q962Y6; also: potency is read from the fitted curve at half-maximal effect; % is scaled to controls: 0 for no effect and ±100 for the full control effect; nearly all actives have a fitted effect of over 60% in size
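First, TGR (20 nM dispensed) and NADPH were mixed with compound. Second, a 15 min room-temperature incubation followed. Third, further NADPH and then DTNB were added to start the reaction. Finally, TNB absorbance was monitored kinetically.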
Cycloheximide cs: counter-screen for Shiga toxin inhibitors: cycloheximide protein synthesis inhibition; cell reporter, cycloheximide protein synthesis inhibition counterscreen; max response, %; 300,000 compounds, 12% hits; AID 2314; in the data active = max response mostly above about 13%, no sharp cut-off; inactive = mostly below about 14%; also: read at 38.3 µM for the half of the compounds with a filed dose; 0% is about no effect
Pf growth 96h: inhibits malaria parasite growth, 96 h | P. falciparum luciferase reporter growth, 96 h | Potency, µM (highest dose often 28.7 µM), for the others: at the top dose activity change, negative = inhibition, hits mostly inhibitors | 320,000 compounds, 6.9% hits | AID 504834; also: potency is read from the fitted curve at half-maximal effect; % is scaled to controls: 0 for no effect and ±100 for the full control effect
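P. falciparum expressing integrated firefly luciferase, in erythrocytes at 2% hematocrit, 0.05% parasitemia, incubated with compounds 96 h at 37 C, 5% CO2. Growth inhibition read as loss of luminescence; two-generation exposure targets delayed-death apicoplast inhibitors.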
An asterisk follows results filed as active; ! = a repeat was not active; [ ] = dose if it differs, or a comment. An excerpt weighted towards active compounds, which were near 21% of everything screened. Unless noted, calls follow the shape of the dose curve; as a rule, active = well fitted curve in the direction sought with a large enough effect; inconclusive = small, poorly fitted or top-dose-only effect, or another doubt; inactive = no such curve, though single readings can be large; an effect the other way counts as inactive or inconclusive.

How did CSCC[C@H](NC(=O)OC(C)(C)C)c1nnc(SCC(=O)Nc2c(C)cccc2C)o1 do in these assays?
Shiga toxin inh: -15; NS1 inh: -17%; Sm TGR block: 7%[11.4 µM]; Cycloheximide cs: -1; Pf growth 96h: inconclusive

How did Cc1nc(-c2ccc(NC(=O)c3ccc(Br)o3)cc2)cs1 do in these assays?
Shiga toxin inh: 114*; Pf growth 48h: 175%; NS1 inh: -12%; Sm TGR block: -15%; Cycloheximide cs: 56*; Pf growth 96h: 21%

How did O=C(NNC(=O)c1cccs1)c1ccc(F)cc1 do in these assays?
Shiga toxin inh: 50*; Pf growth 48h: 43%; NS1 inh: 2%; Sm TGR block: -13%; Cycloheximide cs: 22*; Pf growth 96h: 7%

Results for CC(C)C[C@@H](CN=[N+]=[N-])N1CCN(C)CCC1=O ?
Shiga toxin inh: -4; Pf growth 48h: 9%; NS1 inh: 7%; Sm TGR block: -29%; Cycloheximide cs: -1; Pf growth 96h: 15µM*

Results for O=C(Cc1ccccc1F)Nc1ccc(S(=O)(=O)Nc2ncccn2)cc1 ?
Shiga toxin inh: -5; Pf growth 48h: 5%; NS1 inh: 11%; Sm TGR block: -2%; Cycloheximide cs: 8; Pf growth 96h: 1%

How did Clc1cccc(N=NN2CCOCC2)c1Cl do in these assays?
Shiga toxin inh: 13; Pf growth 48h: inconclusive; NS1 inh: -7%; Sm TGR block: 18%; Cycloheximide cs: 20*; Pf growth 96h: 26%

What do the screens show for `S=C(N/N=C/c1cccs1)NC1CC2CCC1C2` (stereo not drawn)?
Shiga toxin inh: 47*; Pf growth 48h: inconclusive; NS1 inh: -44%; Sm TGR block: 2%; Cycloheximide cs: 24*; Pf growth 96h: 10µM*

Results for NC(=O)c1ccccc1OCC(=O)N1CCCC1c1ccc2c(c1)OCCCO2 (stereo not drawn) ?
Pf growth 48h: inconclusive; Sm TGR block: 0%; Pf growth 96h: -6%

Results for CC(=O)c1cc2c(cc1NC(=O)c1c(C)nn(-c3ccc(C)cc3)c1-n1cccc1)OCO2 ?
Sm TGR block: 50%

How did Cc1cc(S(=O)(=O)Nc2ccc(C(=O)NCC(C)(C)N3CCOCC3)cc2)ccc1F do in these assays?
Shiga toxin inh: -30; Pf growth 48h: 9%; NS1 inh: -3%; Sm TGR block: -3%; Cycloheximide cs: -2; Pf growth 96h: 16%

How did COc1ccc(C2=NO[C@@H]3C(=O)N(C4CCCCC4)C(=O)[C@H]23)cc1OC do in these assays?
Shiga toxin inh: -6; Pf growth 48h: 19%; NS1 inh: -1%; Sm TGR block: -6%; Cycloheximide cs: -2; Pf growth 96h: inconclusive

What do the screens show for `CN(C(=O)COC(=O)c1ccc(=O)n(Cc2ccccc2)n1)c1ccccc1`?
Shiga toxin inh: 2; Pf growth 48h: 34%[5.75 µM]; NS1 inh: 2%; Sm TGR block: -8%; Cycloheximide cs: -1; Pf growth 96h: 28%

How did CC(=O)c1ccc(NC(=S)N2c3ccccc3CC2C)cc1 (stereo not drawn) do in these assays?
Shiga toxin inh: 18; Pf growth 48h: 13%; Sm TGR block: -25%; Cycloheximide cs: 23*; Pf growth 96h: inconclusive

What do the screens show for `CS(=O)(=O)c1ccccc1C(=O)N(CCC1=CCCCC1)c1c(N)n(Cc2ccccc2)c(=O)[nH]c1=O`?
Pf growth 48h: inconclusive; Sm TGR block: -19%; Pf growth 96h: inconclusive

How did O=S(=O)(Nc1nc2ccccc2nc1Cl)c1ccc(Br)cc1 do in these assays?
Shiga toxin inh: 4; Pf growth 48h: 28%; Sm TGR block: -21%; Cycloheximide cs: -7; Pf growth 96h: -13%

How did Cc1ccc(/C=C2\C(=O)NC(=S)N(c3ccc(F)cc3)C2=O)s1 do in these assays?
Shiga toxin inh: 22; Pf growth 48h: 114%; Sm TGR block: inconclusive; Cycloheximide cs: -13; Pf growth 96h: 49%

What do the screens show for `Cc1cc(NC(=O)Nc2ccc(F)cc2)no1`?
Shiga toxin inh: 69*; Pf growth 48h: 20%; NS1 inh: -8%; Sm TGR block: 32%; Cycloheximide cs: 26*; Pf growth 96h: inconclusive

How did Cc1cc(C)cc(NC(=O)CSc2nnc(-c3cc(C)[nH]n3)n2N)c1 do in these assays?
Shiga toxin inh: -3; Pf growth 48h: inconclusive; NS1 inh: 9%; Sm TGR block: -22%; Cycloheximide cs: -3; Pf growth 96h: inconclusive

How did O=S(=O)(Nc1cccc(C(F)(F)F)c1)c1cnc[nH]1 do in these assays?
Shiga toxin inh: -6; Pf growth 48h: 12%; NS1 inh: 1%; Sm TGR block: 6%; Cycloheximide cs: -1; Pf growth 96h: 10µM*

What do the screens show for `O=C1C(Cl)=C(N2CCCC2)C(=O)N1c1ccccc1F`?
Pf growth 48h: -2%; NS1 inh: 5%; Sm TGR block: -13%; Cycloheximide cs: -5; Pf growth 96h: 2.6µM*

What do the screens show for `COc1ccc(-n2cc(-c3ccc4c(c3)OCO4)n(CC(=O)Nc3cccc(C)c3)c2=O)cc1`?
Sm TGR block: 2%

What do the screens show for `CN(C(=O)COC(=O)c1sc2ccccc2c1Cl)C1CCCCC1`?
Shiga toxin inh: 55*; Pf growth 48h: 16%; NS1 inh: -18%; Sm TGR block: -2%; Cycloheximide cs: 17; Pf growth 96h: 4%

Results for CS(=O)(=O)N(CC(=O)NCC1CCCO1)c1cc(Cl)cc(Cl)c1 (stereo not drawn) ?
Shiga toxin inh: -15; Pf growth 48h: 8%; NS1 inh: 1%; Sm TGR block: -11%; Cycloheximide cs: -1; Pf growth 96h: 3%

What do the screens show for `Cc1cc(C)c2nc(SCC(=O)Nc3ccc(S(=O)(=O)N4CCCC4)cc3)c(C)cc2c1`?
Shiga toxin inh: 10; Pf growth 48h: 9.3µM*; NS1 inh: -5%; Sm TGR block: 4%; Cycloheximide cs: 0

Results for CNC(=O)c1ccc(CN(C)CC(=O)Nc2ccccc2C(=O)NC2CC2)cc1 ?
Pf growth 48h: inconclusive; Sm TGR block: -9%; Pf growth 96h: inconclusive

How did Cc1ccc(NC(=O)C(Cc2ccccc2)NS(=O)(=O)c2cccs2)cc1Cl (stereo not drawn) do in these assays?
Sm TGR block: 1%

What do the screens show for `CCC(=O)Nc1nc(-c2ccccc2)nc(SC)c1C(C)=O`?
Shiga toxin inh: 4; Pf growth 48h: 5%; Sm TGR block: -4%; Cycloheximide cs: -6; Pf growth 96h: inconclusive

How did COc1ccc(NC2=C(c3ccc(C(F)(F)F)cc3)C(=O)c3ccccc32)cc1 do in these assays?
Sm TGR block: 11%

What do the screens show for `Clc1ccc2c(c1)CCc1cccnc1C2=C1CCNCC1`?
Shiga toxin inh: -11; Pf growth 48h: 13µM*; NS1 inh: 3%; Sm TGR block: 45µM*!; Cycloheximide cs: -6; Pf growth 96h: inconclusive

Results for COC(=O)c1cc(S(=O)(=O)Nc2cc(S(=O)(=O)N(C)C)ccc2C)oc1C ?
Shiga toxin inh: 1; Pf growth 48h: 84%; NS1 inh: 2%; Sm TGR block: -8%; Cycloheximide cs: 1; Pf growth 96h: 13%

How did COc1cccc(C(=O)N/N=C(/CCC(=O)O)c2ccccc2)c1 do in these assays?
Shiga toxin inh: active; Pf growth 48h: 0%; NS1 inh: 13%; Sm TGR block: 8%; Cycloheximide cs: 52*; Pf growth 96h: 5%
